Data published in the supplement of paper PMC10981050.
Structures can show the parent of a compound that is named as a salt.

Each compound was assayed on MARIMO (assay: cell viability relative to vehicle control; higher = less cytotoxic). Conditions: 10 µM; SRSF2 genotype: SRSF2 P95H/wt.
Outline: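 Mutant clones made by CRISPR editing and their isogenic wild-type counterparts, from four leukaemia lines, were exposed to a single 10 µM dose of each library compound for 48 h. The supernatant was then removed and CellTiter-Glo luminescence was read. Viability was reported as percent of the on-plate vehicle control.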
`CO[C@H]1/C=C/O[C@@]2(C)Oc3c(C)c(O)c4c(O)c(c(/C=N/N5CCN(C6CCCC6)CC5)c(O)c4c3C2=O)NC(=O)/C(C)=C\C=C\[C@H](C)[C@H](O)[C@@H](C)[C@@H](O)[C@@H](C)[C@H](OC(C)=O)[C@@H]1C` [Rifapentine] gave a cell viability of 78.3%.
`O=C1NC(=O)/C(=C/c2ccc3c(c2)OC(F)(F)O3)S1` gave a cell viability of 101%.
In the case of `CCOC(=O)c1ccc(N)cc1` [Benzocaine], the cell viability is reported as 84%.
For `Cn1nc(C(C)(C)C)cc1C(=O)N[C@@H](Cc1cccc(Cl)c1)C(=O)NCC#N` [Cathepsin Inhibitor 1], the cell viability was 93.1%.
With `Cc1c(C(=O)Nc2ccc(N3CCC(N4CCOCC4)CC3)c(C#N)c2)cnn1-c1ccc(Cl)cc1` the cell viability was 6.27%.
Compound `CCOC(=O)[C@H](CCc1ccccc1)N[C@@H](C)C(=O)N(CC(=O)O)C1Cc2ccccc2C1` [Delapril Hydrochloride] has a cell viability of 91%.
Work on `CC1(C)[C@@H](O[C@H]2O[C@H](C(=O)O)[C@@H](O)[C@H](O)[C@H]2O[C@@H]2O[C@H](C(=O)O)[C@@H](O)[C@H](O)[C@H]2O)CC[C@]2(C)[C@H]3C(=O)C=C4[C@@H]5C[C@@](C)(C(=O)O)CC[C@]5(C)CC[C@@]4(C)[C@]3(C)CC[C@@H]12` [Ammonium Glycyrrhizate] yielded a cell viability of 101%.
`CCNC(=O)c1noc(-c2cc(C(C)C)c(O)cc2O)c1-c1ccc(CN2CCOCC2)cc1` [Luminespib (AUY-922, NVP-AUY922)] showed a cell viability of 32.3%.
`C=CCc1cc(OC)c(O)c(C(=O)NCCO)c1` [Alibendol] gave a cell viability of 98.2%.
In the case of `CN1CCN(Cc2ccc(Nc3ncc(Cl)c(Nc4ccccc4S(=O)(=O)N(C)C)n3)cc2)CC1`, the cell viability is reported as 30.3%.
Work on `CC(C[N+](C)(C)C)OC(N)=O` (centres undefined) [Bethanechol chloride] yielded a cell viability of 111%.
`CC1=CC(=O)[C@@H]2C[C@H]1C2(C)C` [(-)-Verbenone] gave a cell viability of 92.5%.
`C[C@@H](Nc1cc(F)cc(F)c1)c1cc(C(=O)N(C)C)cc2c(=O)cc(N3CCOCC3)oc12` gave a cell viability of 52%.
In the case of `Cc1nc2cccc(N)c2c(=O)n1C1CCC(=O)NC1=O` (centres undefined) [Avadomide(CC-122)], the cell viability is reported as 102%.
Compound `CN1Cc2c(ccc3c2OCO3)[C@@]2(C)[C@@H](O)Cc3cc4c(cc3[C@@H]12)OCO4` [Corynoline] has a cell viability of 8.07%.
`COc1ccc(Oc2cc(NCCC(F)(F)F)c3ncc(-c4ccc(C(=O)NC5CC5)c(C)c4)n3n2)c(F)c1F` showed a cell viability of 67.6%.
`O=[N+]([O-])c1ccc(Sc2cccc[n+]2[O-])c2nonc12` was tested, and the cell viability was 0.65%.
Work on `CC(=O)N1CCN(c2ccc(NC(=O)Cc3cnc(-c4ccnc(F)c4)c(C)c3)nc2)CC1` yielded a cell viability of 85.7%.
With `C[C@@H]1CC[C@H]2C(C)(C)[C@H]3C[C@@]12CC[C@@]3(C)O` [Cedrol] the cell viability was 103%.
`CNC(=O)c1ccc(N2C(=S)N(c3cnc(C#N)c(C(F)(F)F)c3)C(=O)C23CCC3)cc1F` showed a cell viability of 104%.
`C=C1[C@@H]2CC[C@@H](C2)C1(C)C` [Camphene] showed a cell viability of 102%.
For `CCCCCCCCC(=O)O` [Nonanoic acid], the cell viability was 108%.
For `CC1(C)S[C@@H]2[C@H](NC(=O)[C@H](NC(=O)N3CCNC3=O)c3ccccc3)C(=O)N2[C@H]1C(=O)O` [Azlocillin sodium salt], the cell viability was 82.3%.
Work on `COc1cc2ncnc(Nc3ccc(F)c(Cl)c3)c2cc1NC(=O)/C=C/CN1CCCCC1` yielded a cell viability of 55.2%.
`O=C1NS(=O)(=O)c2ccccc21` [Saccharin] showed a cell viability of 90.5%.
In the case of `CNC(=O)c1cnn(-c2nc(N)c3ncn([C@@H]4O[C@H](CO)[C@@H](O)[C@H]4O)c3n2)c1` [Regadenoson], the cell viability is reported as 102%.
`CCCc1cc(C(N)=S)ccn1` [Protionamide (Prothionamide)] showed a cell viability of 98.8%.
With `O=C(c1ccc(Oc2ccccc2)cc1Cl)c1c[nH]c2ncnc(N[C@@H]3CC[C@@H](CO)OC3)c12` the cell viability was 23.1%.
For `C=CC(=O)Nc1cc(Nc2nccc(-c3cn(C)c4ccccc34)n2)c(OC)cc1N(C)CCN(C)C`, the cell viability was 1.11%.
Compound `CC(=O)Oc1c(C)c(C)c2c(c1C)CCC(C)(CCC[C@H](C)CCC[C@H](C)CCCC(C)C)O2` (some centres undefined) [Vitamin E Acetate] has a cell viability of 102%.
Compound `C=CC(=O)Nc1ccc2ncnc(Nc3cccc(Br)c3)c2c1` has a cell viability of 70%.
For `CC1(C)O[C@H]1COc1c2ccoc2cc2oc(=O)ccc12` [Oxypeucedanin], the cell viability was 92.1%.
With `Cc1nc2ccc(NC(=O)Nc3ccnc4cccnc34)cc2o1` the cell viability was 96.4%.
With `O=C(COc1ccc(C(=O)c2ccccc2)cc1)NC1CCN(Cc2ccccc2)CC1` [Adiporon] the cell viability was 57.4%.
